Results on 111 compounds are retold here after ChEMBL document CHEMBL4513216, “Probing the Open Global Health Chemical Diversity Library for Multistage-Active Starting Points for Next-Generation Antimalarials” (ACS Infect Dis, 2020).

Hit rate of the full screen: of about 68,000 compounds, about 2,700 (4%) showed an effect of 50% or more. The entries come from a sample that favours strong results as a whole.

In the assay the test system is Plasmodium berghei. Put plainly: Screen against P. berghei liver stage (PbLuc), transformed with Luciferase, at 2uM. The class given is functional, HepG2. Particulars: tested at 2 uM.
For the compound `Cc1cccc(COC[C@H]2CC[C@H]3[C@H](CCN3C(=O)CC3CC3)O2)n1`, the INHIBITION is given as 9.79%.
The value for `c1ccc(-c2nc(CN3CCCC(Cn4cncn4)C3)cs2)cc1` (stereo unspecified) was -37.28%; that for `O=C(CC1CCN(c2cccnn2)CC1)NCCO` was 68.96%; that for `CCOC(=O)CCNC(=O)N1CCOC(Cc2cccc(OC)c2)C1` (stereo unspecified) was 25.37%.
Next, `CC(C)(C)OC(=O)NC1CCCN(Cc2cccs2)C1` (stereo unspecified): 1.08%; `COc1ccc(C2(C(=O)N3C[C@@H](C(=O)O)[C@H](C(C)C)C3)CC2)cc1`: 17.2%; `CN1CCN(C(=O)c2cc3sccc3n2Cc2ccccc2F)CC1`: -10.78%.
Consider `Cn1cnnc1C1CCCN(C(=O)NCc2cc[nH]n2)C1` (stereo unspecified), for which the INHIBITION was 28.65%.
Next, `CCN(Cc1ccoc1)C(=O)NC1CCN(C(=O)OC(C)(C)C)C1` (stereo unspecified): 7.93%; `C=C(C)COc1cccc(C(=O)N(CC)Cc2nccn2C)c1`: 52.98%.
Next, `c1cnc(N2CCCC(NCc3ccc(-n4ccnc4)cc3)C2)nc1` (stereo unspecified): 1.91%.
The value for `CC(=O)NS(=O)(=O)c1ccc(F)c(C(F)(F)F)c1` was -38.34%; that for `COc1ccc(C[C@H]2CN(C(=O)CS(C)(=O)=O)CC[C@H]2OC)cc1` was 39.18%.
For the compound `O=S(=O)(Nc1cnn(C2CCOCC2)c1)c1ccc(F)c(F)c1`, the INHIBITION stood at -38.4%.
`Cc1cnc(C(=O)N2CCN3C[C@H](OCc4cccnc4)C[C@H]3C2)cn1`: the INHIBITION came out at -35.38%.
Next, `CCc1ncncc1C(=O)NCCNS(=O)(=O)c1ccccc1`: 48.68%; `Cn1cc(CN2CCC(c3ncc(Cl)cc3S(C)(=O)=O)CC2)cn1`: 22.95%.
Next, `O=C(c1c[nH]c(=O)[nH]c1=O)N1CCCC(c2cnccn2)C1` (stereo unspecified): -15.93%; `c1cc(-c2cnccn2)cc(-c2ccn(CCN3CCCCC3)n2)c1`: 11.33%; `COCCNC(=O)CCNc1cc(C)nc(-c2ccncc2)n1`: 69.06%.
The value for `Cc1nc(CN2CC[C@@H]3O[C@@H](C(=O)N4CCOCC4)C[C@@H]32)cs1` was 34.24%.
With `Cc1cnn(CCC(=O)N2CCN(C(=O)C3CC3)[C@@H]3CS(=O)(=O)C[C@@H]32)c1`, the INHIBITION is 59.94%.
Next, `Cn1c(CS(=O)(=O)Cc2ccc(Cl)cc2)cc(=O)n(C)c1=O`: 26.34%.
On to `Cc1noc([C@H]2C[C@H]3OCC[C@H]3N(Cc3cccs3)C2)n1`, for which the INHIBITION stood at -27.21%.
For `CC(C)COc1cncc(NCCc2nnc3ccccn23)n1`, the INHIBITION is given as 39.02%.
Next, `CCCc1nc(C(=O)N[C@H]2COC[C@@H]2N2CCN(C)CC2)cs1`: -0.83%; `COc1ncccc1CNC(=O)c1c[nH]c(=O)c(Br)c1`: 37.18%; `CC(C)(C)c1nnc(NCC(=O)N2CCc3sccc3C2)s1`: 33.83%.
Next, `O=C(C(CNCc1cccnc1)c1ccccc1)N1CCOCC1` (stereo unspecified): 17.33%.
The value for `CC(C)C(C#N)N1CCN(Cc2nccn2CC(F)(F)F)CC1` (stereo unspecified) was -16.4%; that for `CCc1nc(CN2CCCC(NCc3cnc(C)s3)C2)no1` (stereo unspecified) was 77.57%.
On to `Nc1ncnc2nc(C3CCN(C(=O)Cc4ccccc4)C3)ccc12` (stereo unspecified), for which the INHIBITION is listed as -7.22%.
Next, `O=C(c1cccn1Cc1cccs1)N1CCSCC1`: 69.49%.
The value for `Cc1cc(C2CCNCC2)nc(-c2ccsc2)n1` was 24.98%; that for `Cc1ccc(CN2C[C@@H](N(C)C)[C@H]3OCCC[C@H]32)o1` was 39.57%; that for `CC(C(=O)Nc1ncccn1)N1CCC(n2ccnc2)CC1` (stereo unspecified) was 61.56%.
`CC(C)(C)n1ncc2c1NC(=O)CC2c1cccc(O)c1` (stereo unspecified): the INHIBITION is 31.54%.
The value for `CCOCCOC(C)C(=O)NCc1cn2cc(Cl)ccc2n1` (stereo unspecified) was 52.74%; that for `CC(CC(=O)O)CC(=O)Nc1sc2c(c1C(N)=O)CCc1ccccc1-2` (stereo unspecified) was -0.22%; that for `CC(=O)N1[C@H](CN(C)C)C[C@@H]2CN(C(=O)Cc3cccs3)CC[C@@H]21` was 6.24%.
Next, `COc1c(CNCc2ccc(C(=O)N3CCCC3)cc2)c(C)nn1C`: -36.39%.
Take `CC1=C[C@@H](CC#N)[C@H](C(C)C)C[C@H]1CC(=O)N1CCN(CCO)CC1`: the INHIBITION was -3.1%.
The value for `Cn1c2ccc(F)cc2c2ncn(CCN3CCOCC3)c(=O)c21` was -2.5%.
Next, `COCC(O)CN(C)c1ccnc2ccc(Cl)cc12` (stereo unspecified): -33.34%.
In the case of `COc1cc(F)cc(NC(=O)NCc2cccc(N(C)C)n2)c1`, the INHIBITION was 23.92%.
On to `Cc1ccc([C@@H]2CN(S(=O)(=O)N(C)C)C[C@H]2N(C)C)cc1`, for which the INHIBITION was determined as 28.49%.
Next, `COCCN(Cc1cnn(C)c1)Cc1ccc(C)o1`: 12.58%; `CCc1cc(NC2CCOCC2)n2nc(C)c(C)c2n1`: -35.61%.
Next, `CCc1nccn1C1CCCN(C(=O)c2cncnc2C)C1` (stereo unspecified): 4.41%; `Cc1ccc(S(=O)(=O)N(C)CC(C)O)c(F)c1` (stereo unspecified): 56.69%.
With `CCC(C)Oc1cc(C(=O)Nc2nnc(C(C)C)[nH]2)ccn1` (stereo unspecified), the INHIBITION came to 38.67%.
The value for `N#Cc1ccc(CNCC2CCN(CCO)CC2)cc1` was 1.07%.
Next, `O=C1CCC2(CCC(NCc3ccsc3)CC2)N1Cc1ccccc1` (stereo unspecified): 31.5%; `CC(C)C(O)CCNC(=O)Nc1cc(F)ccc1-n1cccn1` (stereo unspecified): 37.43%.
The value for `Cc1cccc2cc(C(=O)N3CCC(F)(F)CC3)n(C)c12` was 28.1%; that for `Cc1cccc(N2CCC3(CCCN3Cc3cn(C)nc3C)CC2)n1` was 50.32%; that for `c1cnc(N2CCC(C3CCN(CCCn4cccn4)C3)CC2)nc1` (stereo unspecified) was 19.04%.
For `O[C@@H]1CCN(CC2CC2)[C@H]1Cc1ccccc1`, the INHIBITION stood at -17.26%.
Next, `CCS(=O)(=O)c1ccc2oc([C@H]3CCN(Cc4ccncc4)C3)nc2c1`: 61.7%; `CCN(C)c1ncnc2c1CCN(CC1CCOC1)CC2` (stereo unspecified): 26.76%; `Fc1ccc(OCCCN2CCOC(Cn3cncn3)C2)cc1` (stereo unspecified): -20.71%.
Next, `CN(CC1COCCO1)c1ncnc2cc(F)ccc12` (stereo unspecified): 22.62%; `COc1ccnc(NC2CCN(CC(=O)Nc3ccccc3)CC2)n1`: -37.65%; `Clc1ccccc1-c1nnc(CNCCn2cccn2)o1`: 49.35%.
Next, `COCC(=O)N1CC[C@H]2C[C@H](c3nc(C)no3)O[C@@H]2C1`: -1.81%; `CCc1noc(CN(CC)C(=O)CC2C(=O)NCCN2CC(C)(C)C)n1` (stereo unspecified): 43.6%; `Cc1noc(C)c1-c1cncc(C2CCCN2Cc2cn(C)cn2)n1` (stereo unspecified): 50.32%.
For the compound `CCN1CC2(CCC1=O)CCN(Cc1cscn1)CC2`, the INHIBITION is 50.32%.
The value for `c1ccc(CCN2CCCC(c3ccnc4nccn34)C2)cc1` (stereo unspecified) was 32.74%; that for `CCc1cnc(CN(C(C)=O)C2CCN(Cc3nccn3C)C2)o1` (stereo unspecified) was 10.22%; that for `CCOc1cccc(NC(=O)Cc2cccc(O)c2)n1` was 0.51%.
As to `O=C1N(CC2CC2)CCCC1(O)CN1CCc2[nH]ncc2C1` (stereo unspecified), the INHIBITION was 61.42%.
The value for `NC(=O)c1cccc2nc([C@H]3CCN(Cc4ccccc4F)C3)[nH]c12` was 18.87%; that for `COc1cc(C)cc(C(C(=O)O)N(C)Cc2ccon2)c1OC` (stereo unspecified) was 76.6%.
Next, `CSC1=Nc2c(cnn2-c2ccc(C)cc2)C2=NCCCN12`: 44.7%; `Cc1nn(C)c(N2CCOCC2)c1CNCC1CCS(=O)(=O)C1` (stereo unspecified): 5.17%.
The value for `Cc1ncc(C(=O)N2CCCN(Cc3ccccc3F)CC2)c(O)n1` was 52.74%.
`Cc1nc(N2CCOCC2)nc2c1CCN(C(=O)C1(C#N)CC1)CC2`: the INHIBITION is -24.04%.
On to `O=C(O)CC(CC(=O)NCCc1cccs1)c1cccs1` (stereo unspecified), for which the INHIBITION was 17.25%.
The value for `O=C(NCCCN1CCOCC1)c1cc(-c2ccccc2)[nH]n1` was -55.91%; that for `CC(C)C(C)(O)CNc1cccc(F)c1C#N` (stereo unspecified) was 28.1%; that for `Cc1c(CN2C[C@@H](O)[C@H](Oc3cccc(F)c3)C2)cnn1C` was 55.32%.
The value for `CCCN1CCC(Cc2noc(-c3cc4cccnc4nc3C)n2)CC1` was 38.91%; that for `CC(=O)NCC(=O)N1CCCC2(CCC(=O)N(CCc3c[nH]cn3)C2)C1` (stereo unspecified) was -53.74%.
Next, `CC(=O)N1C[C@@H](F)[C@@H](OCc2nc3ccc(C#N)cc3[nH]2)C1`: 36.99%.
Consider `CN(c1ccc(CNC(=O)c2c[nH]c(=O)c(Cl)c2)cc1)C1CCCCC1`, for which the INHIBITION is given as -20.64%.
Regarding `CCc1c(C)nc2ccccc2c1N1CCC(O)CC1`, the INHIBITION is 60.13%.
Next, `Cc1cc(N2CCN(C(=O)c3cnn(C(C)C)c3)CC2)cc(C)n1`: 44.95%; `Oc1cc(CNCCN2CCCCC2)nc2c(F)cccc12`: -6.77%; `CN(C)S(=O)(=O)N1CCC2(CC1)CC(Oc1ccccn1)CO2` (stereo unspecified): 56.78%.
With `Cn1cc(CN2CC[C@@H]3O[C@H](C(=O)N4CCOCC4)C[C@@H]32)cn1`, the INHIBITION is 86.68%.
The value for `CNc1cc(C(=O)N2CCOC(C(=O)NC3CCCC3)C2)ccn1` (stereo unspecified) was -5.76%; that for `CC1CCN(C(=O)C(C)n2cc(Br)cn2)CC1` (stereo unspecified) was 20.8%.
As to `c1ccc(O[C@H]2CO[C@@]3(CCN(Cc4ccc5c(c4)OCO5)C3)C2)nc1`, the INHIBITION is given as 40.83%.
The value for `Cc1nc(C)n(C2CCCN(C(=O)CCCc3ccccn3)C2)n1` (stereo unspecified) was 70.27%; that for `Cc1cccc2cc(C(=O)N3CCSCC3)n(C)c12` was 19.04%; that for `Cn1cc(CN2C[C@@H]3COC[C@]3(CNC(=O)c3ccco3)C2)cn1` was 67.67%.
The value for `CSc1nnc(C2CCN(C(=O)N3CCCC3)CC2)n1C` was 5.83%; that for `CS(=O)(=O)Cc1cc(Cl)c2c(c1)OCCCO2` was 45.82%; that for `Cc1cnc(N2C(=O)CSC2c2ccc(N(C)C)cc2)s1` (stereo unspecified) was -8.23%.
The value for `O=C(c1cccnc1O)N(Cc1ccsc1)CC1CCCO1` (stereo unspecified) was -85.83%; that for `O=C(NCc1nnc2n1CCCCC2)N1CCc2ccccc2C1` was 25.61%; that for `Cc1cc(CN2CCC(c3cc(Cc4ccccc4)n[nH]3)CC2)[nH]n1` was -3.32%.
As to `O=C(NCC1CCCN1CCc1ccccc1)NCC1(O)CCC1` (stereo unspecified), the INHIBITION was determined as 57.34%.
As to `CC(C)c1nc(CN2CCCC2Cn2cncn2)no1` (stereo unspecified), the INHIBITION is on record as -13.92%.
The value for `Cc1cncc(C(=O)N2Cc3ccccc3C3(CCN(C)CC3)C2)c1` was 5.28%; that for `O=C(CCCc1nc(C2CC2)no1)N1CCCC(c2ccn[nH]2)C1` (stereo unspecified) was 41.84%.
In the case of `O=C(NCC1CCN(Cc2ccsc2)CC1)NC1CC1`, the INHIBITION was -18.04%.
Next, `Cc1nc2n(n1)CC(Nc1nc(C(F)(F)F)nc3ccccc13)CC2` (stereo unspecified): 19.12%; `CC1CN(Cc2ccccc2)CCCN1CCCS(C)(=O)=O` (stereo unspecified): 53.99%.
The value for `Cc1cc(-c2cc(C3CCOC3)c(C#N)c(N)n2)ccc1Cl` (stereo unspecified) was 21.33%.
